Reference: PubChem BioAssay (Tox21)
“And” between values parts separate entries of the source, which are not always exact repeats. Equal values may be shown once. Inconclusive results are not listed. Entries that show only a call come without a potency. The source holds several records for some structures; these can differ, active in one and inactive in another. The source made the active and inactive calls. Unless noted, calls follow the shape of the dose curve; as a rule, active = well fitted curve in the direction sought with a large enough effect in the repeat runs; inconclusive = weak or mixed curves; inactive = no such curve, though single readings can be large; an effect the other way counts as inactive or inconclusive.

What was measured:
[1] = qHTS assay to identify small molecule agonists of H2AX (AID 1224845; active = well fitted activation curve with a large enough effect in the signal ratio in the repeat runs, not every such curve was filed as active; the % refers to the signal ratio)
In short: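 Wild-type CHO-K1 cells, plated overnight, exposed 3hr at 37C to 15 concentrations (0.76% DMSO final). Lysed, then HTRF anti-pH2AX (S139) cryptate and anti-H2AX-d2 antibodies, 24 hr room temperature; 665/620 nm emission read.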

[2] = qHTS assay to identify small molecule agonists of H2AX - cell viability counter screen (AID 1224847; calls by dose curve; also: nearly all actives have a fitted effect of over 30% in size; also: potency is read from the fitted curve at half-maximal effect)
In short: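 CHO-K1 wt, 1000 cells/well, o/n 37C; cpds 15 conc, 3 h 37C, 0.76% DMSO; CellTiter-Glo, 30 min RT, luminescence.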

[3] = A CellTox Green Cytotoxicity Assay to monitor cytotoxicity in HEK293 cells - 0 hour (AID 1224869); also: nearly all actives have a fitted effect of over 50% in size; also: potency is read from the fitted curve at half-maximal effect
In short: (§1)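 HEK293 cells, 600/well, were preincubated 5 hours and then exposed to compounds at 37 C for up to 40 hours. A cell-impermeant cyanine dye staining dead-cell DNA was read by fluorescence at 0, 8, 16, 24, 32 and 40 h time points.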

[4] = qHTS RealTime-Glo MT Cell Viability Assay in HepG2 cells - 40 hour (AID 1224870); also: nearly all actives have a fitted effect of over 50% in size; also: potency is read from the fitted curve at half-maximal effect
In short: (§2)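 HepG2 cells (600/well) mixed with RealTime-Glo MT reagent, settled 5 h at 37 C/5% CO2 before compound addition. Nonlytic NanoLuc luminescence from viable-cell prosubstrate reduction read repeatedly during 40 h treatment at 37 C.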

[5] = A CellTox Green Cytotoxicity Assay to monitor cytotoxicity in HEK293 cells - 40 hour (AID 1224871); also: nearly all actives have a fitted effect of over 45% in size; also: potency is read from the fitted curve at half-maximal effect
In short: as §1

[6] = qHTS RealTime-Glo MT Cell Viability Assay in HEK293 cells - 16 hour (AID 1224872); also: nearly all actives have a fitted effect of over 50% in size; also: potency is read from the fitted curve at half-maximal effect
In short: (§3)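 Quantitative high-throughput screen of the Tox21 10K library in HEK293: cells and RealTime-Glo reagents plated together, compound added at 5 h, luminescence monitored through 40 h at 37 C.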

[7] = qHTS RealTime-Glo MT Cell Viability Assay in HepG2 cells - 8 hour (AID 1224873); also: nearly all actives have a fitted effect of over 55% in size
In short: as §2

[8] = A CellTox Green Cytotoxicity Assay to monitor cytotoxicity in HEK293 cells - 24 hour (AID 1224875); also: nearly all actives have a fitted effect of over 45% in size; also: potency is read from the fitted curve at half-maximal effect
In short: as §1

[9] = qHTS RealTime-Glo MT Cell Viability Assay in HepG2 cells - 32 hour (AID 1224877); also: nearly all actives have a fitted effect of over 55% in size; also: potency is read from the fitted curve at half-maximal effect
In short: (§4)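 Compound treatment began 5 h after plating HepG2 cells (600/well) with NanoLuc luciferase and prosubstrate. Plates stayed at 37 C for 40 h; luminescence was captured at six time points, 0 h through 40 h.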

[10] = A CellTox Green Cytotoxicity Assay to monitor cytotoxicity in HepG2 cells - 24 hour (AID 1224878); also: nearly all actives have a fitted effect of over 45% in size; also: potency is read from the fitted curve at half-maximal effect
In short: (§5)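 HepG2 cells, 600/well, preincubated 5 h with CellTox Green dye, then exposed to Tox21 compounds in DMSO at 37 C for up to 40 h. Dead-cell DNA fluorescence read at the indicated time point.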

[11] = A CellTox Green Cytotoxicity Assay to monitor cytotoxicity in HepG2 cells - 40 hour (AID 1224879); also: nearly all actives have a fitted effect of over 40% in size; also: potency is read from the fitted curve at half-maximal effect
In short: as §5

[12] = qHTS assay to identify small molecule antagonists of the estrogen related receptor (ERR) signaling pathway from Tox21 library (AID 1224848); also: nearly all actives have a fitted effect of over 50% in size; also: potency is read from the fitted curve at half-maximal effect
In short: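 Luminescent reporter read-out (ONE-Glo) from NTP's ERR cell line after 18 h treatment at 37 C with DMSO-dissolved Tox21 compounds; cells pre-plated 6 h beforehand at 2,000 per well.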

[13] = qHTS RealTime-Glo MT Cell Viability Assay in HEK293 cells - 32 hour (AID 1224868); also: nearly all actives have a fitted effect of over 50% in size; also: potency is read from the fitted curve at half-maximal effect
In short: as §3

[14] = qHTS RealTime-Glo MT Cell Viability Assay in HEK293 cells - 40 hour (AID 1224874); conditions: RealTime-Glo luminescence; max response: stronger effect = lower value; also: nearly all actives have a fitted effect of over 50% in size; also: potency is read from the fitted curve at half-maximal effect
In short: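 600 cells/well were plated with the nonlytic NanoLuc/prosubstrate reagent, pre-incubated 5 h, then given 23 nL of compound in DMSO. Incubation at 37 C for 40 h, with luminescence from viable-cell-reduced substrate read repeatedly from 0 h.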

[15] = A CellTox Green Cytotoxicity Assay to monitor cytotoxicity in HepG2 cells - 16 hour (AID 1224876); also: nearly all actives have a fitted effect of over 45% in size; also: potency is read from the fitted curve at half-maximal effect
In short: as §5

[16] = target: Thyrotropin receptor (Homo sapiens) (UniProt P16473); test: qHTS assay to identify small molecule agonists of the thyroid stimulating hormone receptor (TSHR) signaling pathway (AID 1224843; calls by dose curve; also: nearly all actives have a fitted effect of over 45% in size)
Thyrotropin receptor (Homo sapiens), sequence (P16473 whole entry, looked up): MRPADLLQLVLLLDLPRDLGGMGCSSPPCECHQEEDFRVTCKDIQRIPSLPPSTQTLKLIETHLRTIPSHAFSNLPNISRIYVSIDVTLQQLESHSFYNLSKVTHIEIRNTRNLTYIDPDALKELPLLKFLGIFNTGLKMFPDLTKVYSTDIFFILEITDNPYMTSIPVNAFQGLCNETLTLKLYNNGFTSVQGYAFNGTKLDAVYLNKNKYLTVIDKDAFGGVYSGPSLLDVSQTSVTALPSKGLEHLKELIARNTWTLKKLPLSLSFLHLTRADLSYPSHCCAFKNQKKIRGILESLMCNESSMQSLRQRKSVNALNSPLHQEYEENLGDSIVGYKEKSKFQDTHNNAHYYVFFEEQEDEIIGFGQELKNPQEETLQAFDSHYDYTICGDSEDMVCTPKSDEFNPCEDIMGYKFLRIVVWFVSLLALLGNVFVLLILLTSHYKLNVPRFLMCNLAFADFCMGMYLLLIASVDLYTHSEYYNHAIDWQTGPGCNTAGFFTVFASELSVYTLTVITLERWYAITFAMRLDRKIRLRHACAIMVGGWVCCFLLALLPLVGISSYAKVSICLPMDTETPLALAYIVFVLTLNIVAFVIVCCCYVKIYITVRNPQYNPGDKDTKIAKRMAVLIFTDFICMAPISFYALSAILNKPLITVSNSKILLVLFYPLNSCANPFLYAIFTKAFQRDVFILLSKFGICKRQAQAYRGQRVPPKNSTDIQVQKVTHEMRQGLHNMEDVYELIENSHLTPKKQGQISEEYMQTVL
In short: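 Steps: seed 800 TSHR-HEK293 cells per well; add test compound and hold 30 min at ambient temperature; dispense cAMP-d2 then anti-cAMP cryptate; incubate 1 h at ambient; measure fluorescence intensity.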

[17] = qHTS assay to identify small molecule agonists of the hypoxia (HIF-1) signaling pathway (AID 1224846; active = well fitted activation curve with a large enough effect in the signal ratio in the repeat runs, not every such curve was filed as active; the % refers to the signal ratio; also: potency is read from the fitted curve at half-maximal effect)
In short: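 HRE-bla ME-180 beta-lactamase reporter cells in medium with 0.5% dialyzed FBS, pre-incubated 5 h then exposed to compounds 17 h at 37C, 5% CO2; reporter induction read with CCF4-AM FRET substrate.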

[18] = qHTS assay to identify small molecule agonists of the estrogen related receptor (ERR) signaling pathway from Tox21 library (AID 1224849; calls by dose curve; also: nearly all actives have a fitted effect of over 15% in size); conditions: ERR reporter cell line, ONE-Glo luciferase, 18 h; at 92.4 µM (top of the series)
In short: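 ERR reporter cells (NTP line) pre-incubated 6 hours at 37 C, then exposed to compounds for 18 hours at 37 C. ONE-Glo luciferase luminescence was read after 30 minutes at room temperature.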

[19] = qHTS RealTime-Glo MT Cell Viability Assay in HepG2 cells - 24 hour (AID 1224867); also: nearly all actives have a fitted effect of over 50% in size
In short: as §4

[20] = qHTS assay to identify small molecule agonists of the hypoxia (HIF-1) signaling pathway - cell viability counter screen (AID 1224844; calls by dose curve; also: nearly all actives have a fitted effect of over 50% in size; also: potency is read from the fitted curve at half-maximal effect)
In short: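 HRE-bla ME-180 cells, 2,000/well in 0.5% dialyzed FBS medium, treated 17 h at 37C with compounds. Viability read in the same wells as the bla reporter, by CellTiter-Glo luminescence after 30 min at room temperature.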

CN(C)CCC=C1c2ccccc2CCc2ccccc21
outcome [1]: inactive
Potency [2]: 113 µM (active) and inactive
Potency [3]: inactive
Potency [4]: inactive and 54.9 µM (active)
Potency [5]: inactive
Potency [6]: inactive
Potency [7]: inactive
Potency [8]: inactive
Potency [9]: inactive and 49 µM (active)
Potency [10]: 38.9 µM (active) and 23.9 µM (active)
Potency [11]: 55 µM (active) and 43.6 µM (active) and 26.8 µM (active)

C[C@]12CC[C@H]3[C@@H](CCC4=CC(=O)CC[C@@]43C)[C@@H]1CC[C@@H]2C(=O)CO
outcome [1]: inactive
Potency [2]: inactive
Potency [12]: 27.3 µM (active) and 26.6 µM (active)
Potency [13]: 24.5 µM (active)
Potency [3]: inactive
Potency [4]: inactive
Potency [5]: inactive
Potency [7]: inactive
Potency [14]: 38.9 µM (active)
Potency [8]: inactive
Potency [15]: inactive
Potency [9]: inactive
Potency [10]: inactive
Potency [11]: inactive

Cn1cnc([N+](=O)[O-])c1Sc1ncnc2nc[nH]c12
Potency [16]: inactive
outcome [1]: inactive
Potency [2]: inactive
Potency [12]: inactive
Potency [13]: 19.4 µM (active)
Potency [3]: inactive
Potency [5]: 34.5 µM (active) and inactive
Potency [7]: inactive
Potency [14]: 20.5 µM (active) and 21.3 µM (active)
Potency [9]: inactive
Potency [10]: inactive
Potency [11]: 54.5 µM (active) and inactive

CCCCC(CC)COCC1CO1 (stereo unspecified)
Potency [16]: inactive
Potency [17]: inactive
Potency [2]: inactive
Potency [12]: inactive
activity change, positive = activation [18]: 1.35% (inactive) and -0.071% (inactive)
Potency [19]: inactive
Potency [13]: inactive
Potency [3]: inactive
Potency [4]: inactive
Potency [5]: inactive
Potency [6]: inactive
Potency [7]: inactive
max response [14]: 1.02% (inactive) and 0.683% (inactive)
Potency [8]: inactive
Potency [9]: inactive
Potency [10]: inactive
Potency [11]: inactive

c1ccc2c(c1)c1cccc3ccc4cccc2c4c31
Potency [16]: inactive
Potency [17]: 43.4 µM (active) and inactive
Potency [2]: inactive
Potency [19]: inactive
Potency [13]: inactive and 17.4 µM (active)
Potency [3]: inactive
Potency [5]: inactive
Potency [6]: inactive
Potency [7]: inactive
Potency [14]: 19.5 µM (active)
max response [14]: -16.2% (inactive)
Potency [8]: inactive
Potency [9]: inactive
Potency [10]: inactive
Potency [11]: inactive

Nc1ccccc1N
Potency [20]: 43.6 µM (active)
Potency [17]: inactive
Potency [2]: inactive
Potency [19]: inactive
Potency [13]: inactive
Potency [3]: 50.1 µM (active)
Potency [4]: inactive
Potency [5]: 50.1 µM (active)
Potency [7]: inactive
max response [14]: -5.16% (inactive)
Potency [8]: 50.1 µM (active)
Potency [15]: 56.2 µM (active) and inactive
Potency [9]: inactive
Potency [10]: 56.2 µM (active) and inactive
Potency [11]: 28.2 µM (active)

Nc1ccc(Nc2ccccc2)cc1
Potency [20]: inactive
Potency [17]: inactive
Potency [2]: 89.8 µM (active) and 50.5 µM (active)
Potency [13]: 48.5 µM (active)
Potency [3]: inactive
Potency [4]: inactive
Potency [5]: inactive
Potency [6]: 43.2 µM (active)
Potency [7]: inactive
Potency [14]: 48.5 µM (active)
Potency [8]: inactive
Potency [15]: inactive
Potency [9]: inactive
Potency [10]: inactive
Potency [11]: inactive

O=P(O)(O)O
Potency [16]: inactive
Potency [17]: inactive
Potency [2]: inactive
Potency [19]: inactive
Potency [13]: inactive
Potency [3]: inactive
Potency [4]: inactive
Potency [5]: inactive
Potency [6]: inactive
Potency [7]: inactive
max response [14]: -1.49% (inactive) and 1.49% (inactive)
Potency [8]: inactive
Potency [9]: inactive
Potency [10]: inactive
Potency [11]: inactive

C=C(C)C1CC=C(C)CC1 (stereo unspecified)
Potency [20]: inactive
Potency [17]: inactive
Potency [2]: inactive
Potency [19]: inactive
Potency [13]: inactive
Potency [3]: inactive
Potency [4]: inactive
Potency [5]: inactive
Potency [6]: inactive
Potency [7]: inactive
max response [14]: 1.72% (inactive) and 5.41% (inactive)
Potency [8]: inactive
Potency [15]: inactive
Potency [9]: inactive
Potency [10]: inactive
Potency [11]: inactive

c1ccc2cc(Nc3ccc(Nc4ccc5ccccc5c4)cc3)ccc2c1
Potency [20]: inactive
outcome [1]: inactive
Potency [17]: inactive
Potency [2]: inactive
Potency [12]: inactive
Potency [19]: inactive
Potency [13]: inactive
Potency [3]: inactive
Potency [5]: inactive
Potency [6]: inactive
Potency [7]: inactive
max response [14]: 5.1% (inactive) and 1.69% (inactive)
Potency [8]: inactive
Potency [15]: inactive
Potency [9]: inactive
Potency [10]: inactive
Potency [11]: inactive and 12.3 µM (active)

O=c1oc(=O)c2cc3c(=O)oc(=O)c3cc12
outcome [1]: inactive
Potency [17]: inactive
Potency [2]: inactive
Potency [12]: inactive
activity change, positive = activation [18]: 1.24% (inactive) and 2.94% (inactive)
Potency [19]: inactive
Potency [13]: inactive
Potency [3]: inactive
Potency [4]: inactive
Potency [5]: inactive
Potency [6]: inactive
Potency [7]: inactive
max response [14]: 5.31% (inactive) and 2.56% (inactive)
Potency [8]: inactive
Potency [15]: inactive
Potency [9]: inactive
Potency [10]: inactive
Potency [11]: inactive

C#C[C@]1(O)CC[C@H]2[C@@H]3CCC4=Cc5oncc5C[C@]4(C)[C@H]3CC[C@@]21C
Potency [20]: inactive
outcome [1]: inactive
Potency [2]: 89.8 µM (active)
Potency [12]: 24.3 µM (active) and 23.7 µM (active)
Potency [3]: inactive
Potency [5]: 49 µM (active)
Potency [8]: inactive
Potency [10]: inactive
Potency [11]: inactive

CC(C)OB(OC(C)C)OC(C)C
Potency [20]: inactive
outcome [1]: inactive
Potency [17]: inactive
Potency [2]: inactive
Potency [12]: inactive
Potency [13]: inactive
Potency [3]: inactive
Potency [4]: inactive
Potency [5]: inactive
Potency [6]: inactive
Potency [7]: inactive
max response [14]: -5.59% (inactive) and -12.5% (inactive)
Potency [8]: inactive
Potency [15]: inactive
Potency [9]: inactive
Potency [10]: inactive
Potency [11]: inactive
